74 molecules from PubChem BioAssay AID1030 (National Center for Advancing Translational Sciences (NCATS), 2008) can be followed below.

In all, about 220,000 compounds went through this assay and about 16,000 (7.3%) were called active. A call without a number means that no potency is given here. Another 25% or so got no clear call; they are omitted. The call rests on the fitted dose curve; in most records, active means well fitted inhibition curve with a large enough effect (not every such curve was filed as active); inconclusive means small, poorly fitted or top-dose-only effect, or another doubt; inactive means no such curve, though single readings can be large or run the other way. For the sample, actives were picked, then their nearest neighbours and some compounds at random.
Potency means the concentration at half of the fitted maximal effect.

Aldehyde dehydrogenase 1A1 (Homo sapiens), sequence (P00352 whole entry, looked up): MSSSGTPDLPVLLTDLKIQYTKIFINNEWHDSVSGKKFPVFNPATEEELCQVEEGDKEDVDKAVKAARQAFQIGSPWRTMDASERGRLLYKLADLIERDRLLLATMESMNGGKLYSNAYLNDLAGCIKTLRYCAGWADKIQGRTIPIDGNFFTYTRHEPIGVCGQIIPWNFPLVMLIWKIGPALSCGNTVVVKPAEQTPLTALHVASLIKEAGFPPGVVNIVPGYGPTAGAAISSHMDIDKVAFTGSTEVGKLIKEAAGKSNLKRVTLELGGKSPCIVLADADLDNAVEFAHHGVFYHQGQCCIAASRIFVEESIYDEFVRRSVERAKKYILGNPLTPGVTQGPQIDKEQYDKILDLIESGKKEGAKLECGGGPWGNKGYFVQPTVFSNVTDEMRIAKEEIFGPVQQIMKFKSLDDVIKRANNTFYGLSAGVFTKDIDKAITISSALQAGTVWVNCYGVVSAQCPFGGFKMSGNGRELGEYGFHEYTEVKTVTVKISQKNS

This test concerns the target Aldehyde dehydrogenase 1A1 (Homo sapiens) (UniProt P00352). Kind of test: qHTS Assay for Inhibitors of Aldehyde Dehydrogenase 1 (ALDH1A1). As to conditions: Purified ALDH1A1, NADH fluorescence, propionaldehyde substrate; series mostly up to 75.3 µM.
As to `O=C(CSc1nnc(-c2ccccc2)o1)N1CCOCC1`, the Potency entry is “inactive”.
As for `CCn1c(COc2ccccc2)nnc1SCC(=O)NCc1ccco1`, the Potency entry was “inactive”.
With `CCOC(=O)c1sc2nc(SC)nc(-c3ccccc3)c2c1N`, the Potency entry is “inactive”.
For the molecule `Cc1cc2ccccc2n1CCC(=O)O`, the Potency result was “inactive”.
Then `COc1cccc(CNC(=O)Cc2csc(Nc3nc(=S)[nH]c4ccccc34)n2)c1`, with “inactive”; and `COCCOC(=O)C1=C(C)Nc2nc(C)nn2C1c1ccccc1` (centres undefined), with “inactive”; and `COc1ccc(CN2CCN(Cc3cn(C)nc3-c3ccccc3)CC2CCO)c(C)c1C` (centres undefined), with “inactive”.
`CC/C=C\C/C=C\C/C=C\C/C=C\C/C=C\C/C=C\CCC(=O)NCCc1ccc(O)c(O)c1`: the Potency result is “inactive”.
On to `O=c1[nH]c(CN2CCOCC2)nc2scc(-c3ccccc3)c12`, for which the Potency entry is “inactive”.
As for `CC1(C)NC(=O)N(CCOc2cccc(Oc3ccccc3)c2)C1=O`, the Potency result was “inactive”.
Under `CCOC(=O)c1ccc(NC(=O)Cn2nnc(-c3ccc(C)cc3)n2)cc1` stands “inactive”; under `Cc1noc(/C=C/c2ccco2)c1S(=O)(=O)N1CCC(C(=O)Nc2ccc(Cl)cn2)CC1`, 15.8 µM (active).
For the molecule `c1ccc(CSc2nnc(-c3ccco3)c(-c3ccco3)n2)cc1`, the Potency is 2.82 µM (active).
As to `O=C(CSc1ncn[nH]1)NCc1ccc2c(c1)OCO2`, the Potency result was “inactive”.
Turning to `O=C(Nc1ccc(C(=O)O)cc1)/C(=C/c1ccc([N+](=O)[O-])cc1)NC(=O)c1ccccc1`, the Potency result was “inactive”.
For the molecule `COc1ccc(/C=C(/NC(=O)c2ccc(C)cc2)c2nc3ccccc3[nH]2)cc1OC`, the Potency entry is “inactive”.
With `Cc1ccc2c(c1)C(c1ccccc1)N(C(=O)c1ccc(S(=O)(=O)N3CCOCC3)cc1)CC(=O)N2` (centres undefined), the Potency is 7.94 µM (active).
Take `CC1CCCN(CCOCCOc2ccccc2-c2ccccc2)C1` (centres undefined): the Potency result is “inactive”.
`COC(=O)c1ccccc1NC(=S)NC(=O)c1ccccc1F`: the Potency entry was “inactive”.
Under `Cc1cc(=O)oc(C)c1C(=O)NCCN(C)Cc1ccccc1` stands “inactive”; under `CCC1=C(C(=O)OC)C(c2cc(OC)ccc2OC)C(C#N)=C(N)O1` (centres undefined), 17.8 µM (active); under `O=C(Nc1ccc2cn[nH]c2c1)c1ccc(S(=O)(=O)N2CCOCC2)cc1`, “inactive”.
Under `CCCCN1C(=S)NC[C@@H]1C(C)CC` (some centres undefined) stands “inactive”; under `CC1=NN(C(=O)CCCc2ccccc2)C(O)(C(F)(F)F)C1` (centres undefined), “inactive”; under `COc1cc(/C=N/O)cc(Br)c1OCc1cccc(Cl)c1`, “inactive”.
With `Fc1ccc(-c2csc(-c3ccc(C4SCCS4)cc3)n2)cc1F`, the Potency entry was “inactive”.
For the molecule `CCOC(=O)C(C(=O)OCC)C(C#N)c1ccccc1` (centres undefined), the Potency result is “inactive”.
Under `O=c1c2ccccc2oc2nc3n(c(=O)c12)CCCS3` stands 25.1 µM (active).
`O=C(NNC(=S)Nc1ccccc1)c1cccc(S(=O)(=O)N2CCOCC2)c1`: the Potency is 28.2 µM (active).
Under `O=C(CCC1CCCN(C(=O)Cc2ccc(F)cc2)C1)N1CCN(c2ccccn2)CC1` (centres undefined) stands “inactive”; under `CCOC(=O)C1CCN(C(=O)c2ccccc2N(C)S(=O)(=O)c2ccccc2)CC1`, “inactive”; under `COCCn1c(C)cc(C2=NNC(=Nc3ccc(F)cc3)SC2)c1C`, 10 µM (active).
In the case of `CCCn1c(SCC(=O)Nc2c(C)cccc2C)nnc1C(C)C`, the Potency result is “inactive”.
In the case of `O=C(c1cccs1)N(C(=O)c1cccs1)c1ccccn1`, the Potency entry is “inactive”.
Regarding `CC(=O)Nc1nc(N(C)C)nc(N(C)C)n1`, the Potency entry was “inactive”.
As to `Fc1ccccc1N=C1Nc2cccc3cccc1c23`, the Potency entry is “inactive”.
On to `COc1ccc(Cl)cc1N(CC(=O)N/N=C/c1ccc(OCC(N)=O)cc1)S(C)(=O)=O`, for which the Potency result was “inactive”.
On to `Cc1ccc(C(=O)NCC(=O)O)s1`, for which the Potency result is “inactive”.
With `O=C(CSC(=S)N1CCOCC1)c1ccccc1`, the Potency result was “inactive”.
For the molecule `C=CCC(C)(O)c1ccco1` (centres undefined), the Potency result was “inactive”.
Regarding `CCOc1cc(/C=N/O)cc(Br)c1OC`, the Potency entry was “inactive”.
Turning to `Oc1ccc(-c2nncn2-c2ccccc2)cc1`, the Potency entry was “inactive”.
Then `Fc1cccc(Cl)c1CSc1ccc(-c2ccco2)nn1`, with 20 µM (active); and `C=CCN(c1ccc(Cl)cc1)S(=O)(=O)c1cccc(C(=O)OCC(=O)N(C)C)c1`, with “inactive”; and `CC(=O)NCCn1c(SCC(=O)Nc2ccc(C)cc2)nc2ccccc2c1=O`, with “inactive”.
As for `Cc1ccc(Nc2c3c(nc4ccccc24)CCC3)cc1`, the Potency result is “inactive”.
Then `COC(=O)c1cccc(-n2[nH]nnc2=S)c1`, with 2.82 µM (active); and `COC(=O)C(C)N=Cc1ccccc1` (centres undefined), with “inactive”.
With `Oc1ccc(N=Cc2sc3ccccc3c2Cl)cc1`, the Potency is 15 µM (active).
As to `NC(=S)N/N=C/c1ccc([N+](=O)[O-])cc1`, the Potency entry is “inactive”.
For the molecule `O=C(O)CCCC(=O)Nc1ccc(Oc2cccc(C(F)(F)F)c2)nc1`, the Potency result was “inactive”.
As to `CCOC(=O)NNC(=O)c1ccc(Cl)cc1`, the Potency entry was “inactive”.
For the molecule `Cc1ccc(S(=O)(=O)N2CCCC2C(=O)OCc2nc3sc(C)c(C)c3c(=O)[nH]2)cc1` (centres undefined), the Potency result is “inactive”.
On to `COC(=O)c1ccc(NC(=S)Nc2cccc(C)n2)cc1`, for which the Potency entry is “inactive”.
Regarding `COc1cccc(NC(=O)c2nn(C34CC5CC(CC(C5)C3)C4)cc2[N+](=O)[O-])c1`, the Potency was 0.224 µM (active).
In the case of `O=C(NCc1nnc(SCC(=O)N2CCC(Cc3ccccc3)CC2)o1)c1ccco1`, the Potency is 14.1 µM (active).
Then `COc1ccccc1CC(=O)Nc1ccc(F)cc1F`, with “inactive”.
`O=C(CC12CC3CC(CC(C3)C1)C2)NCc1ccco1`: the Potency entry is “inactive”.
Regarding `Cn1c(=O)c2c(nc(NCCc3ccccc3)n2Cc2ccccc2)n(C)c1=O`, the Potency result was “inactive”.
Then `Cc1cc(C)c(NC(=O)C[N+](C)(C)CC(O)COc2cccc3ccccc23)c(C)c1` (centres undefined), with “inactive”; and `COc1ccccc1C1C(C#N)=C(N)Oc2c1c(-c1ccccc1)nn2-c1ccccc1` (centres undefined), with “inactive”.
Then `Cn1cnc([N+](=O)[O-])c1Sc1n[nH]c(N)n1`, with “inactive”; and `CCn1cnc2scc(-c3ccc(C)c(C)c3)c2c1=O`, with “inactive”.
Under `Cc1nn(CCOc2ccccc2)c(=O)n1-c1ccccc1F` stands “inactive”; under `S=c1[nH]nc2c3c4c(sc3ncn12)CCCC4`, 25.1 µM (active); under `CCOc1cc(N2CCOCC2)c(OCC)cc1NC(=O)C1=NN(c2cccc(C)c2)C(=O)CC1`, “inactive”.
In the case of `CCCCCC1CCC(c2nnc(SCC(C)=O)o2)CC1` (centres undefined), the Potency entry was “inactive”.
As to `O=C(Cn1cnc2c(nnn2-c2ccccc2)c1=O)N1CCC(Cc2ccccc2)CC1`, the Potency result was “inactive”.
With `CC(=O)c1cc(C#N)c(SCC(=O)Nc2nccs2)nc1C`, the Potency result is “inactive”.
For the molecule `CC(C)C(=O)NC(=S)Nc1ccccc1F`, the Potency result was “inactive”.
Then `CCC(=O)Nc1cc(C(F)(F)F)ccc1N1CCCC1`, with “inactive”.
On to `O=C(CC1C(=O)NCCN1CC(c1ccccc1)c1ccccc1)NCCc1cn[nH]c1` (centres undefined), for which the Potency was 14.1 µM (active).
Then `CCOc1ccc(Br)cc1S(=O)(=O)Nc1cccc(S(=O)(=O)N(CC)CC)c1`, with 11.2 µM (active); and `CCOC(=O)c1[nH]ncc1CN1CCCC(C(=O)c2ccc(OC)cc2C)C1` (centres undefined), with “inactive”.
